ADAM17 inh = inhibitors of human ADAM17 | P78536 | recombinant ADAM17, EDANS/DABCYL FRET peptide cleavage | inhibition, % at 6.95 µM | 370,000 compounds, 0.83% hits | AID 720648;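 active = inhibition above the mean of compounds lying between control limits plus 3 SD, set per campaign, cut at about 8.5% in these data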
Target sequence (P78536 215-824 limits assumed): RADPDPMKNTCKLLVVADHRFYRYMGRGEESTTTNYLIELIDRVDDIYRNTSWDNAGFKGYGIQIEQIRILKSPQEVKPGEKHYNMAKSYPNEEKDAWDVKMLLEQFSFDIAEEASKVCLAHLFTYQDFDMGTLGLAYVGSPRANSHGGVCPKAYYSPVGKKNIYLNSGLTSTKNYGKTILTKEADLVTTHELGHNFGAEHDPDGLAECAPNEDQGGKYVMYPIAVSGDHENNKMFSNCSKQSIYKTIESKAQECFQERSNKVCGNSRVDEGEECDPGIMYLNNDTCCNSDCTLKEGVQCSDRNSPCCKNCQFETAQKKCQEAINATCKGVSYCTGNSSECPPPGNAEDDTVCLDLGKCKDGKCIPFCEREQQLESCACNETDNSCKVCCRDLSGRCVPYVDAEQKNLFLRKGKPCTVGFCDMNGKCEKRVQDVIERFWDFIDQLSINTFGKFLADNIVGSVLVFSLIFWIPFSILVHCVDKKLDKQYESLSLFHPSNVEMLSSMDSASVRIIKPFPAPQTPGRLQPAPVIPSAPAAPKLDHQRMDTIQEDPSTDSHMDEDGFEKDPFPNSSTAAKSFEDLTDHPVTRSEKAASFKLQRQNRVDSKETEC
FAS-TE inh = FAS thioesterase (human) inhibition; inhibition, % at 15 µM; 360,000 compounds, 0.67% hits; P49327; recombinant FAS-TE, OMFH fluorogenic substrate, fluorescence endpoint; AID 602261;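 active = compounds whose normalised, plate-corrected inhibition of enzyme fluorescence in the single-dose primary screen is 50% or more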
NR3A LBD binder = NR3A (human) ligand-binding domain modulation. NR3A LBD differential scanning fluorimetry, Tm shift; 0% = protein alone, 100% = glycine-bound protein. Tm shift relative to glycine control, % at 25 µM. 340,000 compounds, 2.5% hits;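 active = melting temperature shift of at least 10% of the positive control shift, at one fixed dose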
aDG glyco act = increases alpha dystroglycan glycosylation. Pro5-aDG cells, alpha-DG glycosylation AlphaScreen (IIH6); 0% Pro5, 100% B10-LARGE cell signal. activation, % at 10 µM. 360,000 compounds, 0.22% hits. AID 624168;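 active = activation of at least 8% versus controls, or a plate z-score of at least 8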;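 also: Pro5 are CHO cells carrying HIG-tagged alpha-DG that lacks glycosylation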
ADAM10 inh = inhibitors of human ADAM10; O14672; recombinant ADAM10, EDANS/DABCYL FRET peptide cleavage, 3 h; inhibition, % at 7 µM; 370,000 compounds, 0.62% hits;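 active = inhibition above a per-campaign cutoff equal to the mean of compounds falling between control-based bounds plus 3 SD, cut at about 20% in these data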
aDG glyco conf = confirmation of alpha dystroglycan glycosylation activators; shares compounds with aDG glyco act; Pro5-aDG cells, alpha-DG glycosylation, IIH6 AlphaLISA; scaled to LARGE-overexpressing B10 cells as 100%; activation, % at 10 µM (by protocol); 600 compounds, 17% hits;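 active = activation of at least 7% in one or more replicates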;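 also: cells exposed to compound for two days before detection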
ADAM10 confirm = confirmation of inhibitors of human ADAM10 | shares compounds with ADAM10 inh | ADAM10 QFRET peptide cleavage, EDANS fluorescence | inhibition, % at 6.95 µM | 2,100 compounds, 1% hits | AID 743208;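 active = inhibition above about 20% chosen separately for each screening run, limit read from the data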
ADAM17 ctr = inhibits human ADAM17 in ADAM10 exosite counter-screen; shares compounds with ADAM10 inh; 2,100 compounds, 0.5% hits; inhibition, % at 6.95 µM; ADAM17 QFRET peptide cleavage, EDANS fluorescence;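 active = mean triplicate inhibition above the solvent-only control wells' mean plus 3 SD, cut at about 12% in these data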
ADAM10 ctr = inhibits human ADAM10 in ADAM17 exosite counter-screen; recombinant ADAM10, EDANS/DABCYL FRET peptide cleavage, 3 h; shares compounds with ADAM17 inh; 2,900 compounds, 47% hits; AID 743256; inhibition, % at 6.95 µM;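 active = mean inhibition over the triplicate runs exceeds the activity threshold set in the earlier primary screen, cut at about 20% in these data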
ADAM17 confirm = confirmation of inhibitors of human ADAM17; shares compounds with ADAM17 inh; 2,900 compounds, 65% hits; inhibition, % at 6.95 µM; recombinant ADAM17, EDANS/DABCYL QFRET peptide cleavage;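 active = mean inhibition across replicates above the hit cutoff set in the primary screen, cut at about 8.5% in these data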
Hits are given with their value; i = inactive; nt = no result given. The list is not random: actives were taken first. Their share in the collection is about 4%.

SMILES	ADAM17 inh	FAS-TE inh	NR3A LBD binder	aDG glyco act	ADAM10 inh	aDG glyco conf	others
CNC(=O)Cn1nc(-c2ccc(C)cc2)c2ccccc2c1=O	i	i	i	i	i	nt
NNc1nnc2c3cc(F)ccc3n(Cc3ccccc3)c2n1	i	i	i	5.1	i	i
CCNC(=O)COc1ncnc2scc(-c3ccc(F)cc3)c12	i	i	i	i	i	nt
CN(C)c1ccc(/C=N/Nc2nncc3ccccc23)cc1	i	i	i	i	i	nt
C[C@@H]1CN([C@H](C)CO)C(=O)CCCn2nncc2CO[C@@H]1CN(C)C(=O)CCC(F)(F)F	i	i	nt	7.3	i	i
CN(C)Cc1c(C(=O)N/N=C/c2cccc(OCc3ccc(F)cc3)c2)nnn1-c1nonc1N	i	i	i	i	i	nt
S=C(NCCC1=CCCCC1)Nc1ccc(Cl)cc1	i	i	i	5.9	i	i
Oc1ccc(C[C@H]2CN([C@@H](Cc3cccc(O)c3)CN3CCC[C@@H]3CN3C(=S)NC[C@@H]3Cc3ccccc3)C(=S)N2CC2CCCCC2)cc1	14.3	i	nt	i	30.9	nt	ADAM10 confirm=i;ADAM17 ctr=i;ADAM10 ctr=49.1;ADAM17 confirm=22.6
CC(C)COC(=O)N(C)C[C@@H]1OCc2cnnn2CCCC(=O)N([C@H](C)CO)C[C@@H]1C	i	i	nt	7.2	i	i
O=C(NNC(=O)c1ccc(NC(=O)c2ccccc2)cc1)c1ccccc1	i	i	i	i	i	nt
CC(C)CNC(=O)NC(=O)COC(=O)c1cc([N+](=O)[O-])ccc1NCc1ccccc1Cl	i	nt	nt	nt	i	nt
CSc1nnc(Cn2c(=O)sc3ccccc32)n1-c1cccc(Cl)c1	i	i	i	i	i	nt
COc1ccc(/C=N/NC(=O)c2cc3cc(OC)c(OC)cc3[nH]2)cc1	i	i	i	i	i	nt
O=C(Nc1ccc(OCC(=O)N2CCOCC2)cc1)c1cncc(Br)c1	i	i	i	i	i	nt
O=C(NNc1c2ccccc2nc2ccccc12)c1cccc(O)c1	i	i	i	i	i	nt
COCCCn1cn[nH]c1=S	i	i	i	6.3	i	i
CC1(Cc2ccc(C(F)(F)F)o2)C(=O)Nc2ccc(-c3cccc(C(F)(F)F)c3)cc21 (stereo not given)	17	i	nt	i	28	nt	ADAM10 confirm=i;ADAM17 ctr=i;ADAM10 ctr=32;ADAM17 confirm=21
Cc1n[nH]c(=O)nc1Nc1ccc(O)cc1	i	i	i	i	i	nt
Brc1cccc(-c2nc3c4ccccc4ccn3c2CC2CCCCC2)c1	i	i	nt	15	i	5.8
O=C(Cn1ncc2c(=O)oc3ccccc3c21)NCC1COc2ccccc2O1 (stereo not given)	i	i	i	8.2	i	i
CC(C)(C)OC(=O)CNC(=O)c1[nH]cnc1C(=O)NC(c1ccccc1)c1ccccc1	16	i	i	i	27	nt	ADAM10 confirm=i;ADAM17 ctr=i;ADAM10 ctr=24;ADAM17 confirm=14
CC/C(=N\NC(=O)CNC(=O)/C=C/c1ccco1)c1ccccc1	i	i	i	i	i	nt
COCCNC(=O)C1CC(=O)N(C2CCCC2)C1 (stereo not given)	i	i	i	i	i	nt
CC(=O)N1c2c(cc(Br)cc2S(=O)(=O)N2CCCCC2)CC1C (stereo not given)	i	i	i	i	i	nt
OC[C@@H]1CN(Cc2ccc(-c3ccccc3)cc2)C[C@H](n2cnc3c(NC4CCC4)ncnc32)O1	i	i	nt	7.6	i	i
Cc1cc(OC(C)C(=O)NCCN2CCOCC2)c2c(C)cc(=O)oc2c1 (stereo not given)	i	i	i	8.3	i	i
Cc1cc(C)cc(-n2c(SCC(=O)Nc3cccc(S(=O)(=O)NC4=NCCCCC4)c3)nc3ccccc3c2=O)c1	i	i	i	i	26	nt	ADAM10 confirm=i;ADAM17 ctr=i

Bioassay records as filed in PubChem.
